Assay results reported in PubChem BioAssay (Tox21).
Records with an inconclusive call do not appear. A call without a number means that no potency is given here. The source made the active and inactive calls. Calls come from the whole dose curve; as a rule, active = well fitted inhibition curve with a large enough effect in the repeat runs; inconclusive = weak or mixed curves; inactive = no such curve, though single readings can be large or run the other way.

biological target: Cytochrome P450 3A4 (Homo sapiens) (UniProt P08684); experiment: Cytochrome P450 Family 3 Subfamily A Member 4 (CYP3A4) small molecule antagonists: luciferase reporter qHTS assay (AID 1671201); details: P450-Glo CYP3A4 enzyme, luciferin luminescence, 1 h; series mostly up to 115 µM; note: nearly all actives have a fitted effect of over 50% in size
In short: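 Compounds in DMSO were pin-transferred onto CYP3A4 enzyme-substrate mix and held 10 min at room temperature. NADPH regenerating solution started the reaction for 1 h; luciferin detection reagent stopped it, and luminescence was read after 20 min.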
Potency is the fitted concentration of half-maximal effect.

Cytochrome P450 3A4 (Homo sapiens), sequence (P08684 whole entry, looked up): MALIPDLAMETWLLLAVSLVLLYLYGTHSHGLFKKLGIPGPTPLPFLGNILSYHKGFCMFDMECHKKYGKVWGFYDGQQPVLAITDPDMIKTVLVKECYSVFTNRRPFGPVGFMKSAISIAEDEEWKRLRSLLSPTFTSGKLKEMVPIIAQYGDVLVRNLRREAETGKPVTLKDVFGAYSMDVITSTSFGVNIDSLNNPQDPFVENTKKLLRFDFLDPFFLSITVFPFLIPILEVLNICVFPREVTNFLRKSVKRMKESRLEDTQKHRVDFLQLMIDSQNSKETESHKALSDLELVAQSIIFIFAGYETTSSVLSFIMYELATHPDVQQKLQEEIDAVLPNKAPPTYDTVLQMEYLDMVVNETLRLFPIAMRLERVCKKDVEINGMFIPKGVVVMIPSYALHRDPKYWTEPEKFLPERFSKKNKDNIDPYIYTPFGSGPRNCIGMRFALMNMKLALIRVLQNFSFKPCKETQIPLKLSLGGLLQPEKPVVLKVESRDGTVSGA

| Structure (SMILES) | Potency |
| --- | --- |
| O=C(O)C1(C(=O)O)CCC1.[NH2-].[NH2-].[Pt+2] | inactive |
| CC(=O)c1ccc2c(c1)N(CCCN(C)C)c1ccccc1S2 | inactive |
| C[C@H]1C[C@H]2[C@@H]3CCC4=CC(=O)C=C[C@]4(C)[C@@]3(Cl)[C@@H](O)C[C@]2(C)[C@@]1(O)C(=O)CO | inactive |
| O=C1CCCCCCCCCCCC(=O)OCCO1 | 35.6 µM (active) |
| CN1Cc2cc(C(=O)N3CCC(C4CCNCC4)CC3)ccc2NC(CC(=O)O)C1=O (configuration not stated) | inactive |
| Cc1oc2c(NC(=O)c3c(Cl)cccc3Cl)cccc2c1C(C)(C)O | 28.3 µM (active) |
| CCCCCCCCCCCc1ccccc1 | inactive |
| CCCCC(CC)CN1C(=O)C2C3C=CC(C3)C2C1=O (configuration not stated) | 1 µM (active) |
| C=CCOC(=O)CCC1CCCCC1 | inactive |
| Cc1cc(C(=O)O)ccc1[N+](=O)[O-] | inactive |
| CC(C)(COC(=O)c1ccccc1)COC(=O)c1ccccc1 | inactive |
| O=C1c2ccccc2S(=O)(=O)N1CCCCN1CCN(c2ncccn2)CC1 | inactive |
